The campaign covered roughly 320,000 compounds. About 1,300 (0.41%) were called active. Inconclusive results (about 3%) are left out. How the calls were made is not given here. A selection follows. Measured potencies and affinities stand elsewhere.
assay: growth inhibition of non-replicating M. tuberculosis (AID 488890); conditions: Mycobacterium tuberculosis non-replicating, at 25 µM, stronger effect = higher value;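 further: plate controls were DMSO cells for no effect and high antibiotic wells for full effect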

Compound | inhibition
Cc1ccccc1-c1nnc(SCC(=O)NC2CCCC2)n1C | 0.83%
C[C@H]1CN([C@@H](C)CO)C(=O)c2cc(NC(=O)C3CCCCC3)ccc2O[C@H]1CN(C)CC1CCCCC1 | 5.45%
CCc1ccc(CNC(=O)c2ccc(OC)c(OC3CCN(C(C)C)CC3)c2)nc1 | 2.53%
Cc1cccc(NC(=O)CCc2nnc3ccc(NCc4ccco4)nn23)n1 | -10.9%
COc1ccc(-c2cnn3c4c(c(C)nc23)CCN4C(C)C)cc1OC | 6.73%
CCOC(=O)Nc1ccc2c(c1)Sc1ccccc1N2C(=O)CCN1CCOCC1 | 39.8%
CCOC(=O)Nc1ccc2c(c1)N(C(=O)CN)c1ccccc1CC2 | 22.7%
CCOC(=O)Nc1ccc2c(c1)N(C(=O)CCN1CCOCC1)c1ccccc1S2 | 20.2%
CCOC(=O)Nc1ccc2c(c1)N(C(=O)CCN(C)C)c1ccccc1CC2 | -1.89%
O=C(CN1CCCCCC1)Nc1cc(C(F)(F)F)ccc1Cl | 1.63%
COc1ccc(CNC(=O)C(NC(C)=O)C(C)C)cc1OC (stereo not drawn) | -1.56%
COc1ccc([N+](=O)[O-])cc1N(CC(O)CN1C(=O)NC(C)(C)C1=O)S(=O)(=O)c1ccccc1 (stereo not drawn) | -14.2%
Cc1nnc(NC(=O)C2=COCCO2)s1 | -3.76%
Cc1ccc(C(=O)NC2CCCC2)s1 | 56.2%
CCOC(=O)Nc1cccc(Cl)c1C | 20.8%
CCOc1ccc(C(=O)NC2CCCCCCC2)cc1 | 77.1%
Cc1c(Cl)cccc1NC(=O)c1ccc(OCC(=O)NCc2ccccc2)cc1 | -7.76%
CCC(=O)c1ccc(OCC(=O)OCC(=O)NC2CCCCCC2)cc1 | 20.5%
O=C(NC1CCCC1)c1ccc(Cl)s1 | 75.8%
CN(Cc1ccccc1)C(=O)COC(=O)c1cc(=O)c2ccccc2o1 | -3.1%
COc1ccccc1C(=O)Nc1nc2cc3c(cc2s1)OCO3 | -15.7%
O=C(Nc1cc(F)ccc1F)c1ccc(-n2cncn2)c([N+](=O)[O-])c1 | 3.94%
COc1ccc(NC(=O)C2CC(=O)n3ncnc3N2)cc1 (stereo not drawn) | -0.6%

Compound | inhibition
COc1cc(-c2nc(-c3ccccc3)c(-c3cccs3)[nH]2)cc(OC)c1OC | -1.14%
Cc1ccc(C(=O)NC(C)c2ccc(S(N)(=O)=O)cc2)s1 (stereo not drawn) | -0.6%
CC(=O)Nc1ccc(NC(=O)CSc2nnc(CC(C)O)n2-c2ccccc2)cc1 (stereo not drawn) | -7.33%
O=C(CN1CCN(S(=O)(=O)c2ccc(F)cc2)CC1)Nc1ccc(Cl)cn1 | 37.8%
FC(F)(F)c1cccc(Cc2noc(CN3CCCC(CN4CCCC4)C3)n2)c1 (stereo not drawn) | 51%
Cc1cccn2c(CNC3CCCc4ccccc43)c(C(=O)N3CCOCC3)nc12 (stereo not drawn) | 21.9%
CCn1c(C)nc2cc(S(N)(=O)=O)ccc21 | -15.1%
CC(C)c1onc(C(=O)NCc2ccccc2)c1[N+](=O)[O-] | 44.9%
Cc1cc(Cl)nc(-n2nc(C)cc2C)n1 | 27.1%
Cc1cc(C)n(-c2nc3ccccc3nc2N2CCC(C)CC2)n1 | 34%
CCCc1nc(C)cc(N2CCN(c3ccccc3)CC2)n1 | -3.49%
Cc1cc(N2CCN(c3ccccc3)CC2)nc(N)n1 | -1.71%
COc1ccccc1OCc1ccc(C(=O)NCC2CCCO2)cc1 (stereo not drawn) | 1.26%
Cc1cccc(N2CCN(C(=O)c3ccc(CS(=O)Cc4cccc(Cl)c4)o3)CC2)c1C (stereo not drawn) | 28.5%
Cn1nc(C(=O)NCCN2CCOCC2)c2ccccc2c1=O | -5.46%
CC(=O)n1cc(C=C2C(=O)NC(=O)NC2=O)c2ccccc21 | 0%
CC(=O)O/C(=C\c1cn(C(C)=O)c2ccccc12)C(=O)O | -6.32%
Cc1ccc2c(c1)N(C)/C(=C/c1cccc[n+]1CCO)S2 | 6.55%
O=C(O)Cc1ccc(NS(=O)(=O)c2c(Cl)cccc2Cl)cc1 | -11.9%
CCNc1nc(N2CCCC2)nc(N2CCCC2)n1 | 75.5%
CC(C)(C)Nc1nc(N2CCCC2)nc(N2CCCC2)n1 | 59.5%
CCOC(=O)[C@@H]1[C@H]2COc3cc(OC)ccc3[C@H]2N2C(=O)N(c3cccc(Cl)c3)C(=O)[C@]12C | 1.05%
O=C(NCCCN1CCOCC1)c1c(O)c2ccccc2[nH]c1=O | -0.01%

Compound | inhibition
COc1cc2[nH]c(=O)c(C(=O)NCCCN3CCOCC3)c(O)c2cc1OC | 1.72%
CCc1ccc(C(=O)Nc2cc3c(cc2Cl)OCCCO3)cc1 | 42%
O=C(O)C1CCN(C(=O)CCN2C(=O)S/C(=C\c3ccccc3)C2=O)CC1 | 1.98%
CCCCn1c(=O)c(CCC(=O)OCC(=O)Nc2cc(Cl)ccc2OC)nc2ccccc21 | -2.09%
COC(=O)[C@H](CCSC)NC(=O)NCCc1ccc(F)cc1 | -16.4%
CCCCCn1c(=O)c2ccccc2n2c(=S)[nH]nc12 | -0.64%
CCCCn1c(=O)c2ccccc2n2c(=S)[nH]nc12 | -11.3%
Cc1ccccc1Sc1ncnc2onc(C)c12 | 5.13%
COC(=O)c1ccccc1Sc1snnc1C | -5.51%
COc1ccc(Sc2ncnc3onc(C)c23)cc1 | 58.2%
Cc1ccc(Sc2ncnc3onc(C)c23)cc1 | 72.5%
CN(C)S(=O)(=O)c1ccc(NC(=O)COC(=O)C2CC3CCCC(C2)C3=O)cc1 (stereo not drawn) | 14.8%
COc1ccc(-n2c(O)c(C=NCCCn3ccnc3)c(=O)[nH]c2=O)cc1 | -3.58%
Cc1cc(NC(=O)CN2CCN(c3ccccc3O)CC2)no1 | 3.86%
CCCCn1c(=O)c(C=Nc2cc([N+](=O)[O-])ccc2OC)c(O)n(CCCCl)c1=O | 64%
CCCCN1CC(C(=O)NC2CCCCC2)CC1=O (stereo not drawn) | -9.76%
CCOc1ccc2oc(C(=O)OCC(=O)NCc3ccc(OC)cc3)c(C)c2c1 | 26.4%
Cc1nn(C2CCS(=O)(=O)C2)c(Cl)c1/C=C/C(=O)OCC(=O)Nc1ccc2c(c1)OCO2 (stereo not drawn) | 3.18%
O=C(c1cnn2c(C(F)(F)F)cc(-c3ccccc3)nc12)N1CCCCC1c1cccnc1 (stereo not drawn) | 22.6%
Nc1ccc(-c2nc3ncccc3o2)c(O)c1 | 8.78%
O=C1OC(Oc2ccccc2)(c2ccccc2)c2ccccc21 (stereo not drawn) | -1.31%
COc1ccccc1COCC(O)CNCCc1ccc(C(F)(F)F)cc1 (stereo not drawn) | 67.5%
OC(CNCCc1ccccc1)COc1ccc(OCC(O)CNCCc2ccccc2)cc1 (stereo not drawn) | 59.6%

Compound | inhibition
OC(CNCc1ccccc1F)COc1cccc2ccccc12 (stereo not drawn) | 29.3%
COc1ccc(CCNCC(O)COc2cccc(Br)c2)cc1 (stereo not drawn) | 45.7%
O=c1c2ccccc2nc(/C=C/c2ccc(F)cc2)n1-c1ccccn1 | -7.61%
Cc1ccnc(NC(=O)c2ccccc2NC(=O)c2ccccc2)c1 | 7.95%
OCCCn1c(CCNc2nc(-c3ccc(F)cc3)cs2)nc2cc(C(F)(F)F)ccc21 | 26.8%
c1ccc2cc(OCCOCCOc3ccc4ccccc4c3)ccc2c1 | -3.69%
CN(C)CCOc1ccc2ccccc2c1 | -16.7%
COC(C(=O)Nc1ccc(S(=O)(=O)Nc2ccc(F)cc2)cc1)c1ccccc1 (stereo not drawn) | 30.9%
CCOc1ccc(C(C(=O)NCC2CCCO2)N(C(=O)c2snc(C(N)=O)c2N)c2cccc(F)c2)cc1 (stereo not drawn) | 3.71%
CCc1ccc(OCC(=O)NCCN(C)C)c(Br)c1 | 5.23%
O=C(NCCCNC(=O)c1cnccn1)c1ccc(Cl)c(Cl)c1 | -0.84%
COc1ccccc1OCC(=O)NNC(=O)c1cnccn1 | 3.6%
COc1ccc(CC(=O)NNC(=O)c2cnccn2)cc1 | -6.37%
COc1ccc(CC(=O)NNC(=O)COc2ccc(Br)cc2C)cc1OC | -13.1%
O=C(NCCNC(=O)c1cnccn1)c1ccc(Cl)c(Cl)c1 | 5.99%
Cc1ccc(C(=O)NNC(=O)COc2ccc(Cl)cc2C)o1 | -11.3%
Cc1cc(Cl)ccc1OCC(=O)NNC(=O)c1cccnc1 | -9.52%
Cn1nc(C(=O)N2CCOCC2)c2ccccc2c1=O | -8.35%
O=C(COc1ccccc1-c1ccccc1)c1ccccc1 | 50.1%
COc1cc([C@@H]2CC=C(C(=O)O)[C@H](c3ccccc3)N2S(=O)(=O)c2ccc(C)cc2)cc(OC)c1OC | 12.5%
CCN(CC)C(=O)[C@H]1CC(CC(=O)NCCCOC)C(=O)N2CCc3c([nH]c4ccccc34)[C@]12C (stereo partly drawn) | -1.9%
CC(=O)N1CCN(c2ccccc2NC(=O)COc2cc(C)ccc2C(C)C)CC1 | 34.3%
CCOc1ccc(NC(=O)CCCN2C(=O)C(c3ccccc3)Oc3cccnc32)cc1 (stereo not drawn) | 3.12%

Compound | inhibition
CC1(C)CC(=O)c2c(Cc3ccccc3)noc2C1 | 3.41%
CCN(CC)CCn1c2c(c(SCC(=O)NCc3ccccc3)nc1=O)CCC2 | 8.95%
Cc1ccc(S(=O)(=O)NCC(=O)NCC(=O)N(C)Cc2ccc3ccccc3c2)cc1C | 31.9%
O=C(COc1ccc(Cl)cc1Br)Nc1ccncc1 | 69.3%
CCc1ccc(OCC(=O)NC(=S)Nc2ccc(F)cc2)c(Br)c1 | 9.95%
Cc1cc(Br)ccc1OCC(=O)NNC(=O)Cc1ccccc1 | -15.6%
Cc1cc(Br)ccc1OCC(=O)NNC(=O)CCc1ccccc1 | 29%
CCCc1nc2oc3c(NCCOCCO)ncnc3c2c2c1COC(C)(C)C2 | -8.1%
CCCN(CC(=O)Nc1ccc(F)c(F)c1F)CC(=O)Nc1c(C)n(C)n(-c2ccccc2)c1=O | 37.8%
COc1ccccc1-n1nnnc1SCC(=O)NC1CCCCC1 | 2.38%
Cc1[nH]c(C)c(S(=O)(=O)Nc2cccc(Cl)c2C)c1C(=O)N1CCCC1 | 6.67%
Cc1ccsc1/C=N/NC(=O)CN1CCN(Cc2ccccc2)CC1 | -0.88%
O=C(NCC1CCCO1)NC12CC3CC(CC(C3)C1)C2 (stereo not drawn) | -2.4%
Cc1ccccc1OCC(=O)N/N=C/C=C/c1ccccc1 | -6.11%
CCCCCC(=O)N/N=C/c1ccc([N+](=O)[O-])o1 | 73.3%
CCOC(=O)N/N=C\c1ccc([N+](=O)[O-])o1 | 59.1%
COC(=O)N/N=C/c1ccc([N+](=O)[O-])o1 | 70.7%
O=C(COc1ccccc1[N+](=O)[O-])N/N=C/C=C/c1ccco1 | 12.5%
Cc1cc(C)cc(OCC(=O)N/N=C/c2ccco2)c1 | 9.16%
COc1ccc(C(=O)NCC(=O)N/N=C/c2ccc(C)o2)cc1OC | 24.5%
COc1ccc(C(=O)NCC(=O)N/N=C/c2ccco2)cc1OC | -11.6%

Source: PubChem BioAssay AID488890 (Southern Research Specialized Biocontainment Screening …, 2010)
